Screens deposited in PubChem by National Center for Advancing Translational Sciences (NCATS).
Shown are actives, neighbours in structure and some others; about 19% of the full set was active somewhere.
TDP1 cell CPT = growth inhibition of DT40 Tdp1-/-;hTDP1 cells with camptothecin (screen for TDP1 inhibitors); chicken DT40 Tdp1-/-;hTDP1 cells + 20 nM CPT, ATP luminescence, 48 h; actives 12% (n = 420,000); Potency, µM (highest dose often 46.2 µM), inactives show top-dose activity change, negative = growth inhibition, actives largely listed as inhibitors; further: potency means the concentration at half of the fitted maximal effect; nearly all actives have a fitted effect of over 55% in size
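Chicken DT40 Tdp1-/- cells complemented with human TDP1, 400 cells/well, exposed to compounds plus 20 nM camptothecin for at least 48 h at 37 C; viability read as ATP content by CellTiter-Glo luminescence.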
HT1080 IDH1KD tx = HT-1080 IDH1 knockdown cell toxicity (counter line); HT-1080 IDH1 knockdown viability, ATP luminescence, 48 h; Potency, µM (highest dose often 46.1 µM), for the others: at the highest dose activity, negative = toxicity, most hits filed as cytotoxic; actives 2% (n = 360,000); AID 686971;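 further: potency means the concentration at half of the fitted maximal effect; 0% = DMSO wells and -100% = cell-free medium wells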
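Cytotoxicity counter-line: IDH1KD HT-1080, 48 h, CellTiter-Glo. Curves classed by r2, magnitude and activity.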
HT1080-NT tox = kills 2HG-producing HT-1080-NT fibrosarcoma cells; HT-1080-NT fibrosarcoma viability, CellTiter-Glo ATP luminescence, 48 h; Potency, µM (highest dose often 46.1 µM), without a hit: at the top dose activity, negative = less viability, usual class: cytotoxic; actives 1.6% (n = 360,000); AID 686970;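 further: NT is the 2HG producing partner of a matched IDH1 knockdown line; potency means the concentration at half of the fitted maximal effect; 0% = DMSO-treated cells and -100% = media-only wells without cells; nearly all actives have a fitted effect of over 55% in size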
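Toxicity toward the 2HG-producing NT line was scored as %Activity, normalised to DMSO and no-cell wells, from CellTiter-Glo luminescence after 48 hours' treatment.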
DT40 TDP1 no CPT = qHTS for Inhibitors of human tyrosyl-DNA phosphodiesterase 1 (TDP1): qHTS in cells in absence of CPT; DT40 Tdp1-/- hTDP1 cells, no CPT, ATP luminescence, 48 h; Potency, µM (doses to about 46.2 µM), without a hit: at the top dose activity change, negative = growth inhibition, usual class: inhibitors; actives 15% (n = 420,000); AID 686978, 2013; further: potency means the concentration at half of the fitted maximal effect; nearly all actives have a fitted effect of over 55% in size
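Stably hTDP1-transfected Tdp1-null chicken DT40 cells were treated with library compounds minus camptothecin and grown for at least 48 hr at 37 °C, after which cellular ATP was quantified by luminescence.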
ELG1 repair inh = ELG1-dependent DNA repair inhibition. HEK293T ELG1-luciferase reporter, luminescence, 16 h; DNA damage induced by 5-fluorouridine. Potency, µM (top dose mostly 46.1 µM), for inactives: top-dose activity change, negative = inhibition, actives largely listed as inhibitors. actives 2.3% (n = 330,000). AID 504467; further: potency means the concentration at half of the fitted maximal effect; nearly all actives have a fitted effect of over 55% in size
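HEK293T cells expressing luciferase-tagged ELG1 (2,000/well) received 5-Fluorouridine plus compound or DMSO for 16 hr at 37 °C. Luciferase was read by ONE-Glo luminescence after 30 min at room temperature.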
IL-1B inflam inh = blocks inflammasome-driven IL-1 beta release; activity change, % at 57.5 µM; THP-1 LPS/ATP IL-1B secretion, AlphaLISA, 16 h; stronger effect = lower value; actives 4.7% (n = 360,000); in the data active means activity change below about -50%; inconclusive means mostly about -30% to -49%
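Secreted IL-1B measured by AlphaLISA bead assay after 16 h compound exposure of THP-1 cells; compounds (final up to 57.5 uM) added 1 h before LPS (250 ng/mL) and ATP (1.25 mM) stimulation; lower signal means less secretion.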
* = called active by the depositor; u = inconclusive; x = not tested or not shown; [ ] = dose if it differs, or a comment. Unless noted, the call rests on the fitted dose curve; in most records, active means well fitted curve in the direction sought with a large enough effect; inconclusive means small, poorly fitted or top-dose-only effect, or another doubt; inactive means no such curve, though single readings can be large; an effect the other way counts as inactive or inconclusive. Unless noted, on the % scale 0 is the no-effect control and ±100 the full control effect.

SMILES	TDP1 cell CPT	HT1080 IDH1KD tx	HT1080-NT tox	DT40 TDP1 no CPT	ELG1 repair inh	IL-1B inflam inh
O=C(Nc1cccc(Cl)c1)C1CCN(S(=O)(=O)Cc2ccccc2)CC1	-7.0%	x	x	u	x	x
COc1cc(S(=O)(=O)N2CCCCC2)ccc1NC(=O)c1ccccc1Cl	16.4µM*	-4.3%	-17.6%	16.4µM*	u	-13.9
Cc1oc(-c2ccccc2NC(=O)c2cccnc2)nc1CNC(=O)c1ccc(N(C)C)cc1	0.7%	x	x	-15.7%	x	x
Cc1nn(C)c(C(=O)N/N=C/c2cc3c(cc2Br)OCO3)c1Br	u	-11.3%	-0.9%	18.4µM*	-3.4%	0.0
CC(C)(C)OC(=O)NCCCCCNC(=O)c1[nH]cnc1C(=O)Nc1ccccc1	u	-10.6%	-11.3%	14.6µM*	u	-14.0
C=CCn1c(CSc2ccccc2[N+](=O)[O-])n[nH]c1=S	4.8%	-1.4%	5.8%	-19.6%	0.4%	42.0
COCCNc1nc2cc(-c3ccsc3)sc2c(=O)n1C	u	-0.5%	-11.8%	-40.4%	x	5.6
O=C(NCCCN1CCCC1=O)C(=O)NCC1OCCN1S(=O)(=O)c1ccc(Cl)cc1 (centres undefined)	0.7%	1.0%	0.2%	-3.2%	-1.7%	0.0
CC(=O)Nc1ccc(NC(=O)COc2cccc3ccccc23)cc1	9.2µM*	-6.9%	-11.5%	8.2µM*	x	-2.8
Cc1ccc2nc(C(C)(C)C)c(Cc3cccc(F)c3)n2c1	14.6µM*	23.1µM*	16.4µM*	18.4µM*	x	-4.5
COC(=O)C1=C(C)NC(C)=C(C(=O)OC)C1C(=O)OC(C)C(=O)c1ccccc1 (centres undefined)	-17.7%	4.1%	2.9%	u	u	20.4
CCc1cccc2c(C(=O)CSc3nnc(C4CC4)o3)c[nH]c12	u	10.1%	1.9%[9.24 µM]	-10.4%	1.8%	-23.2
Cc1oc(-c2ccc(Cl)cc2)nc1CS(=O)CC(=O)NC1CCCC1 (centres undefined)	-26.6%	-1.4%	0.6%	9.7%	3.2%	1.8
COc1ccc(C2c3c(-c4ccccc4O)n[nH]c3C(=O)N2CCc2ccc(OC)c(OC)c2)cc1 (centres undefined)	20.6µM*	u	-26.3%	23.1µM*	2.82µM*	-51.4*
CC(=O)c1cccc(NC(=O)C2(C)Cc3c(-c4cccc(C(N)=O)c4)ccnc3O2)c1 (centres undefined)	u	u	u	u	x	-23.3
COc1cc(C)c(CN2CCc3nnc(C(C)NC(=O)c4cc(F)ccc4F)n3CC2)cc1C (centres undefined)	0.3%	x	x	-1.8%	x	x
COc1ccc(Cc2[nH]n3c(=O)cc(C(C)C)nc3c2-c2ccccc2)cc1	18.4µM*	u	u	7.31µM*	8.2µM*	73.3
CCCCN(C)S(=O)(=O)c1cc(-c2nnc3c4ccccc4c(C)nn23)ccc1C	3.66µM*	x	x	7.31µM*	x	x
COc1ccc(OC)c(CNC(=O)Cn2ncc3c([nH]c4ccc(C)cc43)c2=O)c1	-13.1%	x	x	-3.3%	x	x
O=C1c2ccccc2C(=O)c2c(Nc3ccc(CCO)cc3)ccc(O)c21	u	-20.4%	-20.7%	16.4µM*	14.6µM*	u
Nc1[nH]c(C(=O)c2ccccc2)c(-c2ccccc2Br)c1C(=O)NCCc1ccc(Cl)cc1Cl	u	8.9%	6.7%	u	x	-10.7
COc1ccccc1NC(=S)NCc1ccc2c(c1)OCO2	1.7%	6.4%	17.7%	u	4.8%	15.0
CCCOc1ccc(CNC(=O)C(C)n2nc(C)n3c(cc4occc43)c2=O)cc1 (centres undefined)	-22.8%	x	x	-29.0%	x	x
Cc1cccnc1NC(=O)CSc1ccc2c(c1)OCCO2	-2.0%	-0.5%	17.0%	u	12.5%	-10.8
COc1ccc(-c2cn(CCC(=O)O)c(C)n2)cc1	-16.8%	0.9%	12.4%	-0.4%	5.7%	15.7
SMILES	TDP1 cell CPT	HT1080 IDH1KD tx	HT1080-NT tox	DT40 TDP1 no CPT	ELG1 repair inh	IL-1B inflam inh
CCc1nc2nc(C)c(NS(=O)(=O)c3ccc(Cl)s3)c(=O)n2[nH]1	10.0%	6.6%	-1.1%	-3.9%	7.2%	41.6
CCN(CC)S(=O)(=O)c1cccc(C(=O)N[C@H](C(=O)Nc2nc3ccc(F)cc3s2)C(C)C)c1	16.4µM*	u	-8.3%	14.6µM*	u	-23.3
CC(C)(C)NC(=O)C(CCc1ccccc1)n1c(=O)c(-c2cc3ccccc3[nH]2)nc2ccccc21 (centres undefined)	14.6µM*	u	u	13µM*	x	14.8
CCCCC(=O)NC(c1ccccc1OC)c1ccc2cccnc2c1O (centres undefined)	20.6µM*	2.59µM*	u	18.4µM*	u	180.0
COC(=O)[C@]12CCCCC=C1N(Cc1ccc(Cl)cc1Cl)C(=O)[C@H](CC(=O)N1CCCCC1)C2	u	u	u	18.4µM*	x	-28.3
CCOC(=O)c1c(NC(=O)CN2CCN(C(=O)c3ccco3)CC2)sc(C)c1C	u	2.9%	3.6%	14.6µM*	-5.2%	0.0
Clc1ss/c(=N\c2ccccn2)c1Cl	-13.0%	11.1%	8.0%	-14.8%	5.5%	-90.9*
O=c1cnc2cncnc2n1Cc1ccccc1	5.8µM*	x	x	7.31µM*	x	x
Cn1c(=O)c2[nH]c(N3CCCCC3)nc2n(C)c1=O	20.6µM*	1.0%	3.7%	1.0%	-3.7%	28.6
CCN(CC)CCNC(=O)COc1ccc(OC)cc1	18.1%	4.0%	7.4%	10.9%	21.6%	9.4
CS(=O)(=O)N1CCC2(CCCN(c3ncccn3)C2)CC1	5.8%	x	x	-18.2%	x	x
Cn1c(=O)c2cc(NC(=O)CCc3ccc4c(c3)OCO4)ccc2n1Cc1ccc(F)cc1	16.4µM*	u	-5.2%	u	x	u
CCOc1ccccc1NC(=O)C1CCCN(c2ncnc3onc(-c4ccc(F)cc4)c23)C1 (centres undefined)	20.6µM*	x	x	23.1µM*	x	x
O=C(NCc1ccccn1)C(=O)N/N=C/c1ccccc1O	u	u	-18.4%	23.1µM*	-4.1%	146.3
CCS(=O)(=O)N1CCN(S(=O)(=O)c2ccc3ccccc3c2)CC1	u	-4.4%	-2.1%	u	0.5%	33.3
COC(=O)c1c(C)[nH]c(C(=O)OCC(=O)c2c(N)n(CC(C)C)c(=O)n(C)c2=O)c1C	u	-12.6%	-17.3%	14.6µM*	16.4µM*	u
Cc1c(NC(=O)Cc2ccc(F)cc2)cccc1-c1nc2cccnc2s1	-19.8%	x	x	-21.1%	x	x
